In PubChem BioAssay (NCI):
The panel holds about 83,000 compounds, 20% with a hit somewhere; the sample as a whole holds those more often.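 In brief: 96-well plates, 48 h treatment, single concentration, percent growth endpoint.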 Active and inactive are the calls of the source. The calls were made as follows: active = growth percent below 10; inactive = the rest.

Assays:
Assay in all cases: NCI-60 one-dose screen, 48 h (100 = growth as untreated, 0 = no growth, -100 = all killed)
Conditions in all cases: 10 µM unless noted
[1] = tested on: NCI-H23 lung
[2] = tested on: NCI-H226 lung
[3] = tested on: NCI-H322M lung
[4] = tested on: HOP-62 NSCLC
[5] = tested on: NCI-H460 lung
[6] = tested on: HOP-92 NSCLC
[7] = tested on: NCI-H522 lung
[8] = tested on: A549/ATCC NSCLC
[9] = tested on: 786-0 renal
[10] = tested on: COLO 205 colon
[11] = tested on: DU-145 prostate
[12] = tested on: K-562 leukemia
[13] = tested on: MALME-3M melanoma
[14] = tested on: MDA-MB-231 breast
[15] = tested on: RXF 393 renal
[16] = tested on: SF-268 CNS
[17] = tested on: SF-295 CNS
[18] = tested on: SF-539 CNS
[19] = tested on: UACC-257 melanoma
[20] = tested on: M14 melanoma

Measured: growth

N#Cc1ccc(OC(=O)Nc2c(Cl)cc(Cl)cc2Cl)cc1
inactive: [1] 109% | [2] 107% | [3] 100% | [4] 103% | [5] 139% | [6] 98.9% | [7] 89.8% | [8] 96.3% | [9] 100% | [10] 128% | [11] 111% | [12] 101% | [13] 95% | [14] 101% | [15] 125% | [16] 112% | [17] 108% | [18] 91.7% | [19] 97.7% | [20] 112%

CC(=O)CSc1ncnc2nc[nH]c12
inactive: [1] 106% | [2] 92.1% | [3] 115% | [4] 84.8% | [5] 98.4% | [6] 69.6% | [7] 72.8% | [8] 87.3% | [9] 91.7% | [10] 97.6% | [11] 94.3% | [12] 82.9% | [13] 93.4% | [14] 87.5% | [15] 89.9% | [16] 105% | [17] 99.7% | [18] 94.8% | [19] 78.3% | [20] 59.2%

Cc1c(-c2ccc(C3CCCCC3)cc2)nc2ccc(F)cc2c1C(=O)O
inactive: [1] 53.5% | [2] 64.1% | [3] 56.4% | [4] 61.7% | [6] 83.3% | [7] 38.5% | [8] 21.3% | [9] 38% | [10] 44.2% | [11] 39.3% | [12] 22.9% | [13] 62.1% | [14] 62.7% | [15] 74.1% | [16] 42.8% | [18] 37.1% | [19] 65.2% | [20] 47.9%
active: [5] 7.22% | [17] 2.98%

CCOC(=O)CNC
inactive: [1] 101% | [2] 98.8% | [3] 96.9% | [4] 106% | [5] 106% | [6] 91.1% | [7] 123% | [8] 87.8% | [9] 101% | [10] 116% | [11] 116% | [12] 96.8% | [13] 114% | [14] 97.8% | [15] 108% | [16] 115% | [17] 96.7% | [18] 99.7% | [19] 81.7% | [20] 104%

Cc1ccc(/C=N/NC(N)=S)s1
inactive: [1] 99.7% | [2] 99.1% | [3] 98.9% | [4] 102% | [5] 103% | [6] 100% | [7] 105% | [8] 109% | [9] 109% | [10] 104% | [11] 110% | [12] 103% | [13] 108% | [14] 104% | [15] 99.3% | [16] 98.7% | [17] 105% | [18] 97.6% | [19] 109% | [20] 102%

C=CCC(OC(C)=O)c1ccc(C(C)C)cc1 (stereo not given)
inactive: [1] 108% | [2] 106% | [3] 120% | [4] 109% | [5] 106% | [6] 86.7% | [7] 86.6% | [8] 92.3% | [9] 108% | [10] 122% | [11] 118% | [12] 108% | [13] 124% | [14] 122% | [15] 113% | [16] 110% | [17] 126% | [18] 104% | [19] 105% | [20] 114%

O=C(CCl)Oc1ccc([N+](=O)[O-])cc1
inactive: [1] 108% | [2] 102% | [3] 106% | [4] 98.9% | [5] 107% | [6] 78.5% | [7] 107% | [8] 108% | [9] 108% | [10] 116% | [11] 113% | [12] 103% | [13] 116% | [14] 119% | [15] 99.5% | [16] 109% | [17] 97.3% | [18] 109% | [19] 112% | [20] 103%

CCOC(=O)N[C@H]1CCc2cc(OC)c(OC)c(OC)c2-c2ccc(SC)c(=O)cc21
active: [2] -7.68% | [5] 2.01% | [7] -8.99% | [10] -4.99% | [11] 0.871% | [12] 9.44% | [14] -22% | [17] 3.33% | [18] -21.9% | [20] 4.1%
inactive: [1] 27.4% | [3] 30.7% | [4] 30.1% | [6] 29.4% | [8] 17.3% | [9] 15.6% | [13] 51.4% | [15] 10.7% | [16] 23% | [19] 71%
